In article PMC7862700, “An all-to-all approach to the identification of sequence-specific readers for epigenetic DNA modifications on cytosine”:

Legend:
Assay in all cases: DAPPL (digital affinity profiling via proximity ligation, sequencing); 10 mM Tris-HCl pH 7.5, 50 mM NaCl, 1 mM DTT, 4% glycerol, room temperature, 30 min; GST-TFs on glutathione beads, 16-mer random dsDNA library, 0.1% formaldehyde crosslink after washing; high values mean tight binding
Settings in all cases: protein: recombinant; tags: N-terminal GST; dsDNA, one strand shown
[1] = target: T1, ERF (Homo sapiens, UniProt P50548 1-548)
T1 sequence: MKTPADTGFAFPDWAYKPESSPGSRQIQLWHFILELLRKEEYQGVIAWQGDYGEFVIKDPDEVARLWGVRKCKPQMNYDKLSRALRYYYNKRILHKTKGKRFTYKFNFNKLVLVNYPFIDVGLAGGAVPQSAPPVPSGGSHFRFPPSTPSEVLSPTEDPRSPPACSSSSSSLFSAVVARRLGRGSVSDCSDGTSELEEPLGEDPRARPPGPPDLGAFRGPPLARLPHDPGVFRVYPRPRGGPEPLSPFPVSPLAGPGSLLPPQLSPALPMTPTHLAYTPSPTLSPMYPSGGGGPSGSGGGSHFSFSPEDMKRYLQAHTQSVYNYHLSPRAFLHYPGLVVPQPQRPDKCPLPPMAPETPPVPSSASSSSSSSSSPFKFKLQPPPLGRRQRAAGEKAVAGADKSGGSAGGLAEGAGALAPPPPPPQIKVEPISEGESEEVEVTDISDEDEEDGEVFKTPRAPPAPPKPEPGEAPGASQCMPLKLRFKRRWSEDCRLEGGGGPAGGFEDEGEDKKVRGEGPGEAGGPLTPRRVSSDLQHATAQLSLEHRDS
How it was run: (§1)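 The binding signal reported is, for every hexamer, its read frequency for a factor over its read frequency for the tag-only sample. Reads came from pools of yeast-expressed, GST-fused human transcription factors on glutathione beads, barcoded with DNA and mixed with that sample, which were incubated with 200 nmole of a random double-stranded 16-mer DNA library in Tris/NaCl/DTT/glycerol buffer at room temperature for 30 min. After washing, the pools were crosslinked with 0.1% formaldehyde, proximity-ligated with BsaI/T4 ligase for 1 h at 37 °C, PCR-amplified and sequenced on an Illumina NextSeq500.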

[2] = target: T2, ETV3L (Homo sapiens, UniProt Q6ZN32 1-361)
T2 sequence: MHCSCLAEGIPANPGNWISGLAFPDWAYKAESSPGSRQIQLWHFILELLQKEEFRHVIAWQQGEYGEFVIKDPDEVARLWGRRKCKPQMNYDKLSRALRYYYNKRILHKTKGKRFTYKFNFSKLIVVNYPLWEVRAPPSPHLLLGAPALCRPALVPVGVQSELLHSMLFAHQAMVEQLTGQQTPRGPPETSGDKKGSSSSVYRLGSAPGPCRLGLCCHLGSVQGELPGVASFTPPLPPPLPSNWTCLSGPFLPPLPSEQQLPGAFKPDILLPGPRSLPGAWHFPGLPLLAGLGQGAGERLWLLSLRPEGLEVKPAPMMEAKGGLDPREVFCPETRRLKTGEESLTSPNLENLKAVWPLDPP
How it was run: as §1

[3] = target: T3, ETS2 (Homo sapiens, UniProt P15036 1-469)
T3 sequence: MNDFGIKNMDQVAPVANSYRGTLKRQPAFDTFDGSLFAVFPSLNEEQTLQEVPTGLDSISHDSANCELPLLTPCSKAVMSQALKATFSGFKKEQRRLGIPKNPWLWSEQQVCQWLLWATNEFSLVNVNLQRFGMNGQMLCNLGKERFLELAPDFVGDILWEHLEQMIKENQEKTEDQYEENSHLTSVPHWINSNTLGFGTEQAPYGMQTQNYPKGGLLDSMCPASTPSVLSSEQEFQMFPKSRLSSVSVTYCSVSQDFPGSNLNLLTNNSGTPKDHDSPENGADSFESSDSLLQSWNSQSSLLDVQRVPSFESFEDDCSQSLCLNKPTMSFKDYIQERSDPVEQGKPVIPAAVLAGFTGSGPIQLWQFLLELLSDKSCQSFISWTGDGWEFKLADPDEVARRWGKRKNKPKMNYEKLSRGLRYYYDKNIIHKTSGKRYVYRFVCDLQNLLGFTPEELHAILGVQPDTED
How it was run: as §1

[4] = target: T4, SPDEF (Homo sapiens, UniProt O95238 1-335)
T4 sequence: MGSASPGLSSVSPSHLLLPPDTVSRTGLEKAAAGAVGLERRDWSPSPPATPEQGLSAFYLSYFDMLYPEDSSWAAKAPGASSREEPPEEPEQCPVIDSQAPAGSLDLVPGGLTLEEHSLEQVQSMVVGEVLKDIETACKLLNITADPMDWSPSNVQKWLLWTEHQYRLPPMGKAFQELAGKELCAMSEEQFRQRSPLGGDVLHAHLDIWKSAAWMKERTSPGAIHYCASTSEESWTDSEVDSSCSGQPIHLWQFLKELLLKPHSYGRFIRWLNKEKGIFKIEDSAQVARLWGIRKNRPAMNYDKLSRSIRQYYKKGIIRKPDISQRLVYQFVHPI
How it was run: as §1

[5] = target: T5, ELF5 (Homo sapiens, UniProt Q9UKW6-2 1-255)
T5 sequence: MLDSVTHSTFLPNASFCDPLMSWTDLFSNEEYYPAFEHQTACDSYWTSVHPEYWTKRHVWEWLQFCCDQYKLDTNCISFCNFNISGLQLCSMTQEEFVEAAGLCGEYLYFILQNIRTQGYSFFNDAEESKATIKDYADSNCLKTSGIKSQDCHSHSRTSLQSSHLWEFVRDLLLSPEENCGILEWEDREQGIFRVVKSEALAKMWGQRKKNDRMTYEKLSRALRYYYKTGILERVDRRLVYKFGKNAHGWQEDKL
How it was run: as §1

[6] = target: T6, ETV3 (Homo sapiens, UniProt P41162-2 1-143)
T6 sequence: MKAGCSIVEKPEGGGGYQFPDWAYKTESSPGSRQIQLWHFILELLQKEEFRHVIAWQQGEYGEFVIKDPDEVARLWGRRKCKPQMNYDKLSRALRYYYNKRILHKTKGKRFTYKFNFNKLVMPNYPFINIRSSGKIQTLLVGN
How it was run: as §1

[7] = target: ETV6 (Homo sapiens, UniProt P41212 1-452)
Chain of ETV6 (P41212 whole entry): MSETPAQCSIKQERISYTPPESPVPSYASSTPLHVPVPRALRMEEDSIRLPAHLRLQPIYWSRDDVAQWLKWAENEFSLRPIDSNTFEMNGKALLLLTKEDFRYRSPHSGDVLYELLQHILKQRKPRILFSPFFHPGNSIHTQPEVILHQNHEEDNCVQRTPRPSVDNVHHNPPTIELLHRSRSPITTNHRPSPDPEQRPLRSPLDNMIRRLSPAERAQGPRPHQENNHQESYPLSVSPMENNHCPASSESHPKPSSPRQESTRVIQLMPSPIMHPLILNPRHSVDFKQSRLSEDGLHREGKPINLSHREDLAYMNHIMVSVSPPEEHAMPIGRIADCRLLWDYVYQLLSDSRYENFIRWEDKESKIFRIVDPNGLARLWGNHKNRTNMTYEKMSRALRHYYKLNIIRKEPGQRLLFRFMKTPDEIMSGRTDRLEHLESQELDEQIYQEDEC
How it was run: as §1

[8] = target: T7, ETV7 (Homo sapiens, UniProt Q9Y603 1-341)
T7 sequence: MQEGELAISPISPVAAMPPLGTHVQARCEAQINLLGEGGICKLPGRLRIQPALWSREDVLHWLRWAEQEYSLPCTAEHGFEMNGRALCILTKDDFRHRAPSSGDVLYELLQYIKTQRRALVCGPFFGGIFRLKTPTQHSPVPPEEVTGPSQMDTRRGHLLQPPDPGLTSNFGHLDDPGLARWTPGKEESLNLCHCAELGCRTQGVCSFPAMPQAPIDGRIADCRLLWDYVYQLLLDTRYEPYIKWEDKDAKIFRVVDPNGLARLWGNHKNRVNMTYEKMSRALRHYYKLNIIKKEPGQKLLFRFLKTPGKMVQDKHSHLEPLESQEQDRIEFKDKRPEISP
How it was run: as §1

Row | Sequence | binding signal [1] | binding signal [2] | binding signal [3] | binding signal [4] | binding signal [5] | binding signal [6] | binding signal [7] | binding signal [8]
1 | GATCCC | 1.3 fold enrichment (6-mer frequency, TF over GST control) | 1.2 fold enrichment (6-mer frequency, TF over GST control) | 1.11 fold enrichment (6-mer frequency, TF over GST control) | 1.27 fold enrichment (6-mer frequency, TF over GST control) | 1.1 fold enrichment (6-mer frequency, TF over GST control) | 1.11 fold enrichment (6-mer frequency, TF over GST control) | 1.12 fold enrichment (6-mer frequency, TF over GST control) | 
2 | CTCAGA | 1.21 fold enrichment (6-mer frequency, TF over GST control) | 1.06 fold enrichment (6-mer frequency, TF over GST control) | 1.02 fold enrichment (6-mer frequency, TF over GST control) | 1.11 fold enrichment (6-mer frequency, TF over GST control) | 1.03 fold enrichment (6-mer frequency, TF over GST control) | 1.01 fold enrichment (6-mer frequency, TF over GST control) | 1.13 fold enrichment (6-mer frequency, TF over GST control) | 
3 | CAAAGC | 1.13 fold enrichment (6-mer frequency, TF over GST control) | 1.07 fold enrichment (6-mer frequency, TF over GST control) | 1 fold enrichment (6-mer frequency, TF over GST control) | 1.06 fold enrichment (6-mer frequency, TF over GST control) | 1.01 fold enrichment (6-mer frequency, TF over GST control) | 1.08 fold enrichment (6-mer frequency, TF over GST control) | 1.08 fold enrichment (6-mer frequency, TF over GST control) | 
4 | CGGCTT | 1.27 fold enrichment (6-mer frequency, TF over GST control) | 1.1 fold enrichment (6-mer frequency, TF over GST control) | 1.21 fold enrichment (6-mer frequency, TF over GST control) | 1.33 fold enrichment (6-mer frequency, TF over GST control) | 1.19 fold enrichment (6-mer frequency, TF over GST control) | 1.15 fold enrichment (6-mer frequency, TF over GST control) | 1.16 fold enrichment (6-mer frequency, TF over GST control) | 
5 | TAATCG | 1.06 fold enrichment (6-mer frequency, TF over GST control) | 1.09 fold enrichment (6-mer frequency, TF over GST control) | 1.08 fold enrichment (6-mer frequency, TF over GST control) | 1.05 fold enrichment (6-mer frequency, TF over GST control) | 1.05 fold enrichment (6-mer frequency, TF over GST control) |  | 1.05 fold enrichment (6-mer frequency, TF over GST control) | 
6 | TCACAA | 1.23 fold enrichment (6-mer frequency, TF over GST control) | 1.14 fold enrichment (6-mer frequency, TF over GST control) | 1.23 fold enrichment (6-mer frequency, TF over GST control) | 1.19 fold enrichment (6-mer frequency, TF over GST control) | 1.11 fold enrichment (6-mer frequency, TF over GST control) | 1.08 fold enrichment (6-mer frequency, TF over GST control) | 1.03 fold enrichment (6-mer frequency, TF over GST control) | 
7 | CCGTAA | 1.08 fold enrichment (6-mer frequency, TF over GST control) | 1.12 fold enrichment (6-mer frequency, TF over GST control) | 1.16 fold enrichment (6-mer frequency, TF over GST control) | 1.2 fold enrichment (6-mer frequency, TF over GST control) | 1.22 fold enrichment (6-mer frequency, TF over GST control) | 1.12 fold enrichment (6-mer frequency, TF over GST control) | 1.08 fold enrichment (6-mer frequency, TF over GST control) | 
8 | GCATTC | 1.16 fold enrichment (6-mer frequency, TF over GST control) | 1.07 fold enrichment (6-mer frequency, TF over GST control) | 1.08 fold enrichment (6-mer frequency, TF over GST control) | 1.1 fold enrichment (6-mer frequency, TF over GST control) | 1.06 fold enrichment (6-mer frequency, TF over GST control) | 1.17 fold enrichment (6-mer frequency, TF over GST control) | 1.19 fold enrichment (6-mer frequency, TF over GST control) | 
9 | CAACGC | 1.05 fold enrichment (6-mer frequency, TF over GST control) | 1.07 fold enrichment (6-mer frequency, TF over GST control) | 1.07 fold enrichment (6-mer frequency, TF over GST control) | 1.08 fold enrichment (6-mer frequency, TF over GST control) |  |  | 1.03 fold enrichment (6-mer frequency, TF over GST control) | 1.09 fold enrichment (6-mer frequency, TF over GST control)
10 | CATGCC | 1.12 fold enrichment (6-mer frequency, TF over GST control) | 1 fold enrichment (6-mer frequency, TF over GST control) | 1.05 fold enrichment (6-mer frequency, TF over GST control) | 1.09 fold enrichment (6-mer frequency, TF over GST control) | 1.05 fold enrichment (6-mer frequency, TF over GST control) | 1.22 fold enrichment (6-mer frequency, TF over GST control) | 1.15 fold enrichment (6-mer frequency, TF over GST control) | 
11 | CACAAT | 1.18 fold enrichment (6-mer frequency, TF over GST control) | 1.08 fold enrichment (6-mer frequency, TF over GST control) | 1.13 fold enrichment (6-mer frequency, TF over GST control) | 1.07 fold enrichment (6-mer frequency, TF over GST control) | 1.06 fold enrichment (6-mer frequency, TF over GST control) | 1.12 fold enrichment (6-mer frequency, TF over GST control) | 1.09 fold enrichment (6-mer frequency, TF over GST control) | 
12 | CCAAAC | 1.08 fold enrichment (6-mer frequency, TF over GST control) | 1.12 fold enrichment (6-mer frequency, TF over GST control) | 1.1 fold enrichment (6-mer frequency, TF over GST control) | 1.11 fold enrichment (6-mer frequency, TF over GST control) | 1.09 fold enrichment (6-mer frequency, TF over GST control) | 1.11 fold enrichment (6-mer frequency, TF over GST control) | 1.07 fold enrichment (6-mer frequency, TF over GST control) | 
13 | CGCTAG | 1.08 fold enrichment (6-mer frequency, TF over GST control) | 1.06 fold enrichment (6-mer frequency, TF over GST control) | 1.03 fold enrichment (6-mer frequency, TF over GST control) | 1.08 fold enrichment (6-mer frequency, TF over GST control) | 1.05 fold enrichment (6-mer frequency, TF over GST control) |  | 1.04 fold enrichment (6-mer frequency, TF over GST control) | 
14 | TCGCCG | 1.38 fold enrichment (6-mer frequency, TF over GST control) | 1.25 fold enrichment (6-mer frequency, TF over GST control) | 1.26 fold enrichment (6-mer frequency, TF over GST control) | 1.01 fold enrichment (6-mer frequency, TF over GST control) | 1.15 fold enrichment (6-mer frequency, TF over GST control) | 1.2 fold enrichment (6-mer frequency, TF over GST control) | 1.13 fold enrichment (6-mer frequency, TF over GST control) | 
15 | CGAAAA | 1.17 fold enrichment (6-mer frequency, TF over GST control) | 1.09 fold enrichment (6-mer frequency, TF over GST control) | 1.08 fold enrichment (6-mer frequency, TF over GST control) | 1.02 fold enrichment (6-mer frequency, TF over GST control) |  |  | 1.08 fold enrichment (6-mer frequency, TF over GST control) | 1.17 fold enrichment (6-mer frequency, TF over GST control)
